# Paper PMC11062922 (Nature Chemical Biology, 2023)
# Like-named read-outs stand apart in the source and are kept apart here.
# What was measured:
# Parameters in all cases: species or system human, MV4-11 + K-562 + COLO205 + SK-N-BE2 + OVCAR-8
# [1] = system: AURKB; details: read-out: apparent Kd, n = 1
# [2] = system: FLT3; details: read-out: apparent Kd, n = 1
# [3] = system: PIK3CD; details: read-out: apparent Kd, compound concentrations: 100 nM and 1000 nM (sheet 'Samples'), n = 1
# [4] = system: RPS6KA4; details: read-out: apparent Kd; compound concentrations: 100 nM and 1000 nM (sheet 'Samples'), CATDS: 0.19604885233209601; n = 1
# [5] = system: DDR1; details: read-out: apparent Kd, n = 1
# [6] = system: DDR2; details: read-out: apparent Kd; compound concentrations:100 nM and 1000 nM (sheet 'Samples'); n = 1
# [7] = system: EPHA7; details: read-out: apparent Kd; compound concentrations:100 nM and 1000 nM (sheet 'Samples'); n = 1
# [8] = system: EPHB6; details: read-out: apparent Kd; compound concentrations:100 nM and 1000 nM (sheet 'Samples'); n = 1
# [9] = system: FLT4; details: read-out: apparent Kd, n = 1
# [10] = system: JAK2; details: read-out: apparent Kd; compound concentrations:100 nM and 1000 nM (sheet 'Samples'); n = 1
# [11] = system: RET; details: read-out: apparent Kd, n = 1
# [12] = system: GALK1; details: read-out: apparent Kd; compound concentrations: 100 nM and 1000 nM (sheet 'Samples'), CATDS: 7.3268745996591306E-2; n = 1
# [13] = system: LIMK1; details: read-out: apparent Kd; compound concentrations: 100 nM and 1000 nM (sheet 'Samples'), CATDS: 8.69066115858768E-2; n = 1
# [14] = system: MAP4K5; details: read-out: apparent Kd; compound concentrations: 100 nM and 1000 nM (sheet 'Samples'), CATDS: 6.8685970274903196E-2; n = 1
# [15] = system: NLK; details: read-out: apparent Kd; compound concentrations: 100 nM and 1000 nM (sheet 'Samples'), CATDS: 6.8663594256603303E-2; n = 1
# [16] = system: RIPK2; details: read-out: apparent Kd; compound concentrations: 100 nM and 1000 nM (sheet 'Samples'), CATDS: 0.16558982732925701; n = 1
# [17] = compound concentrations:100 nM and 1000 nM (sheet 'Samples')
smiles,measurement,setting,value
O=C1Nc2ccccc2/C1=C1\CCc2cc(O)ccc21 [GR105659X],potency estimated from few doses,"[1]; compound concentrations: 100 nM and 1000 nM (sheet 'Samples'), CATDS: 0.205313587385097",0.856 µM
same,potency estimated from few doses,"[2]; compound concentrations: 100 nM and 1000 nM (sheet 'Samples'), CATDS: 0.27070299273409698",0.446 µM
same,potency estimated from few doses,[3]; CATDS: 0.42834866623309398,0.199 µM
same,potency estimated from few doses,[4],0.977 µM
Nc1ncnc2occ(-c3ccc(NC(=O)Nc4cc(C(F)(F)F)ccc4F)cc3)c12 [GW770249A_KCGS],potency estimated from few doses,[1]; [17],1.4 µM
same,potency estimated from few doses,[5]; [17],0.122 µM
same,potency estimated from few doses,[6],0.529 µM
same,potency estimated from few doses,[7],1.76 µM
same,potency estimated from few doses,[8],1 µM
same,potency estimated from few doses,[2]; [17],0.215 µM
same,potency estimated from few doses,[9]; [17],0.114 µM
same,potency estimated from few doses,[10],0.871 µM
same,potency estimated from few doses,[11]; [17],0.0171 µM
Cc1c2ccc(N(C)c3ccnc(Nc4cccc(S(N)(=O)=O)c4)n3)cc2nn1Cc1ccccc1.Cc1c2ccc(N(C)c3ccnc(Nc4cccc(S(N)(=O)=O)c4)n3)cc2nn1Cc1ccccc1.Cl.Cl [GW787226A],potency estimated from few doses,"[1]; compound concentrations: 100 nM and 1000 nM (sheet 'Samples'), CATDS: 8.6866554765288095E-2",0.941 µM
same,potency estimated from few doses,"[5]; compound concentrations: 100 nM and 1000 nM (sheet 'Samples'), CATDS: 9.2997876438350002E-2",0.776 µM
same,potency estimated from few doses,"[9]; compound concentrations: 100 nM and 1000 nM (sheet 'Samples'), CATDS: 0.48274666395287902",0.0353 µM
same,potency estimated from few doses,[12],1.65 µM
same,potency estimated from few doses,[13],0.94 µM
same,potency estimated from few doses,[14],2.13 µM
same,potency estimated from few doses,[15],2.13 µM
same,potency estimated from few doses,[3]; CATDS: 0.18116624440708201,0.176 µM
same,potency estimated from few doses,"[11]; compound concentrations: 100 nM and 1000 nM (sheet 'Samples'), CATDS: 0.101759373704586",0.612 µM
same,potency estimated from few doses,[16],0.209 µM
